Source: PubChem (National Center for Advancing Translational Sciences (NCATS))
RE007 growth inh: less growth of the S. pombe RE007 Vpr strain; S. pombe RE007 Vpr strain, BacTiter-Glo ATP luminescence, 24 h; AID 651644; Potency, µM (titrated, usually from 92.2 µM), for the others: at the top dose activity change, negative = less growth, most hits filed as inhibitors; 360,000 tested, 0.21% active; active = well fitted falling curve with a large enough effect; inconclusive = small, poorly fitted or top-dose-only effect; inactive = no such curve, though single readings can be large or run the other way; also: nearly all actives have a fitted effect of over 50% in size
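Fission yeast RE007 carrying one integrated HIV-1 vpr copy, seeded at OD 0.01 in PMG+AL medium with 23 nL pinned compound. Grown 24 h at 30 degrees; viability read by BacTiter-Glo luminescence after 5 min.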
Sm TGR inh: S. mansoni TGR enzyme inhibition; Q962Y6; purified TGR, DTNB reduction, TNB absorbance 405 nm; Potency, µM (highest dose often 114 µM), for the others: at the top dose activity change, negative = inhibition, actives largely listed as inhibitors; 360,000 tested, 3% active; also: nearly all actives have a fitted effect of over 60% in size
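TGR 20 nM + NADPH 100 uM (dispensed conc.), cpd preinc 15 min RT; start with NADPH (500 uM addition) then DTNB (15 mM addition). Kinetic TNB absorbance, 405 nm filter. Four-parameter Hill fit across titration.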
Tb PYK inh: inhibitors of Trypanosoma brucei pyruvate kinase; Potency, µM (series often up to 76.8 µM), for inactives: top-dose activity, negative = inhibition, actives largely listed as inhibitors; Q57TT1; TbPYK enzyme, Kinase-Glo Plus ATP luminescence, 45 min; 410,000 tested, 0.12% active; also: nearly all actives have a fitted effect of over 50% in size
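Quantitative HTS: titrated library compounds versus trypanosomal pyruvate kinase in TEA buffer (pH 7.2) containing KCl, MgCl2, BSA and Tween-20. Reactions were initiated with ADP, 130 uM final. Kinase-Glo Plus luminescence was read after 45 min at RT.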
AMA1-RON2 inh: AMA1-RON2 (P. falciparum) interaction inhibition | 360,000 tested, 0.2% active | Potency, µM (doses to about 58.2 µM), for the others: at the top dose activity change, negative = inhibition, usual class: inhibitors | AlphaScreen AMA1-biotinylated RON2 peptide binding;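 also: 0% = vehicle wells and -100% = peptide control; nearly all actives have a fitted effect of over 45% in size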
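AMA1 (3D7) with his tag at 25 nM final met compounds first, then biotinylated RON2 peptide at 25 nM; detection used donor plus acceptor beads, 10 µg/mL apiece, read by AlphaScreen after 30 min at room temperature.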
LmPK inhibitor: blocks Leishmania mexicana pyruvate kinase activity | Potency, µM (titrated, usually from 57.5 µM), without a hit: at the top dose activity change, negative = inhibition, most hits filed as inhibitors | purified LmPK, Kinase-Glo ATP luminescence, 1 h | 290,000 tested, 0.37% active
Target sequence (Q27686 whole entry, looked up): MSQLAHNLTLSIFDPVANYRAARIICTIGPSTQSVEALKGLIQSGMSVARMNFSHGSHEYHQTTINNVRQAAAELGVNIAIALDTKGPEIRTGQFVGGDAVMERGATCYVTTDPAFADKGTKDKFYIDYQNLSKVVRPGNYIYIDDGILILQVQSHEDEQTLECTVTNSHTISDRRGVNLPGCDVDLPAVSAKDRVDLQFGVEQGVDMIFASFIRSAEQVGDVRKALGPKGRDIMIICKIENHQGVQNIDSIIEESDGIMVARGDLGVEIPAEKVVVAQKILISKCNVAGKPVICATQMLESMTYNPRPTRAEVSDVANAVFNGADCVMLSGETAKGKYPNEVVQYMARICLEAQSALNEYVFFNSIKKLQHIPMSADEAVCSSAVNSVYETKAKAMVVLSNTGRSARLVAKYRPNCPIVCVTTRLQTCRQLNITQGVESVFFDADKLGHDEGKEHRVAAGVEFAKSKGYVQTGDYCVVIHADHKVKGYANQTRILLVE
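Pyruvate kinase activity monitored as ATP production (luciferase luminescence). Conditions: 0.1 nM enzyme, 0.5 mM PEP, 0.1 mM ADP, 1 h, RT; normalized against uninhibited and no-enzyme wells.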
* hit, by the source's call; ? = inconclusive; / = not tested or not shown; [ ] = remark or other dose. Hits are enriched below; roughly 3.2% of the tested compounds scored in any of these assays. Unless noted, calls follow the shape of the dose curve; as a rule, active = well fitted curve in the direction sought with a large enough effect; inconclusive = small, poorly fitted or top-dose-only effect, or another doubt; inactive = no such curve, though single readings can be large; an effect the other way counts as inactive or inconclusive. Unless noted, % is scaled to controls: 0 for no effect and ±100 for the full control effect; potency is read from the fitted curve at half-maximal effect.

SMILES	RE007 growth inh	Sm TGR inh	Tb PYK inh	AMA1-RON2 inh	LmPK inhibitor
CCCC(=O)NC(c1ccco1)c1cc([N+](=O)[O-])c2cccnc2c1O (stereo not drawn)	-17.6%	28.2µM*	-2.8%	-25.0%	-15.3%
COc1ccc(CNc2cc(NCCCO)c([N+](=O)[O-])c3nonc23)cc1	-19.0%	22.4µM*	2.7%	-19.6%	10.1%
Cc1ccsc1/C=C1\Oc2cc(O)ccc2C1=O	-29.4%	/	-15.7%	-0.4%	/
CCSc1sccc1C1C(C#N)=C(N)N(c2cccnc2)C2=C1C(=O)CC(C)(C)C2 (stereo not drawn)	-4.6%	-19.9%	-4.5%	23.6%	5.1%
COc1cc(/C=C/[N+](=O)[O-])ccc1O	?	35.5µM*	-28.3%	-18.5%	-4.0%
CCOc1ccc(N2C(=O)C3C4C=CC(CC4)C3C2=O)c([N+](=O)[O-])c1 (stereo not drawn)	3.5%	50.1µM*	-7.5%	3.0%	1.8%
CCCCC(c1nnnn1CS(=O)(=O)c1ccc(C)cc1)N1CCN(C)CC1 (stereo not drawn)	-0.3%	10µM*	2.0%	18.2%	-1.6%
CC1S/C(=N/N=C/c2ccco2)N(Cc2ccc(F)cc2)C1=O (stereo not drawn)	-0.1%	31.6µM*	-0.3%	-9.9%	-1.0%
O=C(c1ccco1)N(c1ccccn1)c1ccccn1	2.1%	24.7%	-3.3%	48.4%	-1.2%
COC(=O)N1C2CC3(C)C=C(C)OC1(C)C3c1ccccc12 (stereo not drawn)	/	/	/	/	-1.8%[11.5 µM]
O=C(Nc1nnc(S(=O)(=O)N2CCCc3ccccc32)s1)c1ccccc1Br	/	0.8%	-4.6%	/	/
Clc1cccc(Cl)c1C1Nc2cccc3cccc(c23)N1	-19.5%	3.16µM*	-2.3%	12.4%	-1.2%
Cc1ccc(C(=O)O)cc1NC(=S)NC(=O)c1ccc([N+](=O)[O-])c(C)c1	1.4%	20µM*	1.2%	39.9%	0.8%
O=C(CC(Nc1ccccc1)c1ccc(F)cc1)c1ccccc1 (stereo not drawn)	-6.6%	3.8%	4.7%	-9.7%	1.3%
O=C(C1CCN(C2CC(=O)N(c3cccc(Cl)c3)C2=O)CC1)N1CCCC1 (stereo not drawn)	12.6µM*	22.4µM*	4.1%	-2.6%	-0.8%
Cc1ccc2nc(-c3ccccc3)cn2c1	44.7µM*	-0.9%	25.1µM*	8.7%	7.08µM*
COC(=O)C1=C(C(=O)OC)[C@@H]2N(C)c3ccccc3[C@@]23C[C@@H](C(=O)OC)N(S(=O)(=O)c2ccc(OC)cc2)C3=N1	/	/	/	/	4.6%[11.5 µM]
Cc1occc1-c1nnc(SCC(=O)c2ccccc2)n1CC1CCCO1 (stereo not drawn)	-6.8%	28.2µM*	-6.9%	4.2%	-0.7%
Cc1ccc2oc(C(=O)Nc3nc(-c4ccc(F)cc4)ns3)c(C)c2c1	/	3.8%	-3.0%	/	/
CCCNC(=O)COC(=O)/C=C/c1ccc(C)o1	1.8%	39.8µM*	-1.5%	-10.8%	4.7%
O=C(O)c1ccc(N2C(=O)CC(N3CCN(c4ccc(Cl)cc4)CC3)C2=O)cc1 (stereo not drawn)	-0.6%	?	-10.7%	-13.4%	-5.6%
NC(=O)CSc1oc(-c2ccco2)nc1S(=O)(=O)c1ccc(Cl)cc1	9.4%	20µM*	-7.0%	12.5%	1.5%
CCCCN(C(=O)CCC(=O)O)C1CC(=O)N(c2ccc(OCCC)cc2)C1=O (stereo not drawn)	3.3%	-14.0%	-1.5%	3.3%	-1.7%
CCOc1ccccc1NC(=O)CC1(CC(=O)N2CCOCC2)CCCC1	6.4%	39.8µM*	-0.1%	-4.0%	/
COC(=O)c1ccc(OCC2c3cc(OC)c(OC)cc3CCN2C(=O)c2ccccc2F)cc1 (stereo not drawn)	/	10.1%	1.5%	/	/
SMILES	RE007 growth inh	Sm TGR inh	Tb PYK inh	AMA1-RON2 inh	LmPK inhibitor
CC(=O)OC1C(=O)OCC23CCC4(C)OC4C2OC2CC(OC(=O)C=CC=CC(=O)OCCC1C)C3(C)C21CO1 (stereo not drawn)	5.62µM*	/	0.4%	-8.2%	/
O=C(NC1CCCCC1)c1ccc(-c2ccccc2[N+](=O)[O-])o1	1.2%	-8.9%	8.6%	-3.6%	-9.3%
COc1ccc(N2CCN(C(=O)C3CCN(S(=O)(=O)c4cccc5nonc45)CC3)CC2)cc1	/	-11.7%	-1.2%	/	/
CCOC(=O)C1=C(O)/C(=C/c2cccc(OC)c2O)N=C1C	-7.2%	/	-23.4%	-9.1%	-4.3%
Cc1cc(C)c(NC(=O)Cn2c(=O)n(Cc3ccco3)c(=O)c3ccc(C(=O)NC4CCCC4)cc32)c(C)c1	/	1.6%	-1.7%	/	/
CCc1ccc(NC(=O)CSc2nc3ccsc3c(=O)n2C(C)CC)cc1 (stereo not drawn)	/	-4.3%	0.6%	/	/
Cc1ccc(CNC(=O)C(=O)NCC(c2ccc3c(c2)OCO3)N2CCOCC2)cc1 (stereo not drawn)	/	6.7%	0.2%	/	/
O=S(=O)(c1ccc(C2CCCCC2)cc1)N1CCN(c2cc(Cl)ccc2Cl)CC1	/	-0.1%	3.1%	/	/
O=C(CSc1cccc[n+]1[O-])c1cc2ccccc2o1	8.91µM*	17.2%[11.4 µM]	-12.3%	1.0%	20.8%
COc1ccccc1OC1=NS(=O)(=O)c2ccccc21	16.9%	?	-0.2%	-15.9%	12.6µM*
COc1ccccc1N(O)C1CC(=O)N(c2ccc(Br)cc2)C1=O (stereo not drawn)	-13.2%	2.82µM*	-17.9%	4.3%	-3.0%
O=C1NC(=S)N(c2ccccc2)C(=O)/C1=C/c1ccco1	1.6%	14.1µM*	?	8.91µM*	17.0%
COC(=O)c1ccc(NC(=O)CSc2nc(=O)n(Cc3ccco3)c3c2CCC3)cc1	/	?	0.0%	/	/
CCOC(=O)c1c(-c2ccc(C)o2)csc1NC(=S)NC(=O)c1ccc(F)cc1	-12.4%	-13.1%	-8.6%	14.8%	2.5%
CCCOc1ccccc1C(=O)N1CCCCC1CCN1CCCCC1 (stereo not drawn)	/	-0.7%	-17.3%	/	/
CCCOc1ccc(CCc2n[nH]c(=S)n2-c2ccccc2)cc1	-2.0%	/	?	122.9%	-0.9%
COC(=O)CN(C)C1CC(=O)N(c2ccc(Cl)cc2)C1=O (stereo not drawn)	15.8µM*	6.31µM*	1.1%	81.9%	-5.2%
Cc1cccc(C(=O)N(Cc2ccccc2F)C2CCS(=O)(=O)C2)c1 (stereo not drawn)	/	-1.9%	-0.6%	/	/
Cc1cc(Cl)ccc1OCC(=O)N(Cc1ccc(N(C)C)cc1)CC1CCCO1 (stereo not drawn)	/	-5.7%	1.8%	/	/
O=C(NC1=NCCS1)C1CCN(S(=O)(=O)c2cc([N+](=O)[O-])ccc2Cl)CC1	-15.3%	/	1.0%	-4.1%	/
O=C(/C=C/c1cccc(Cl)c1)c1ccc([N+](=O)[O-])o1	11.2µM*	0.708µM*	-11.6%	-28.8%	/
S=c1[nH]nc(-c2ccc(Cl)cc2)n1/N=C/c1ccco1	1.4%	5.9%	3.98µM*	85.7%	-6.7%
CCC(C)(C)n1nnnc1C(c1cc2cc(C)ccc2[nH]c1=O)N1CCCC1 (stereo not drawn)	-11.6%	20µM*	1.5%	8.2%	3.1%
CC(=O)c1cc(F)c(N2CCN(C(=O)Cc3ccccc3)CC2)cc1C	-9.7%	28.2µM*	-12.4%	3.0%	1.8%
